# G9a inh: inhibitors of human histone lysine methyltransferase G9a; hit rate 8.8% among 350,000; Q96KQ7; G9a H3K9 monomethylation, AlphaScreen, 2 h; Potency, µM (highest dose often 102 µM), inactives show top-dose activity, negative = inhibition, actives largely listed as inhibitors; AID 504332; further: on the % scale 0 is the no-effect control and ±100 the full control effect; nearly all actives have a fitted effect of over 75% in size
#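 Enzyme 20 nM + cpd, 15 min RT; add b-H3K9 pep 500 nM / SAM 20 uM; 2 h RT; anti-H3K9me1 Ab 0.5 ug/mL + SA donor / anti-rabbit acceptor beads 20 ug/mL each, 10 min; AlphaScreen read.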
# GLS inhibitor: blocks human kidney-isoform glutaminase activity; O94925; GLS enzymatic activity, qHTS titration; Potency, µM (titrated, usually from 45.5 µM), for the others: top-dose activity change, negative = inhibition, usual class: inhibitors; hit rate 0.21% among 410,000; further: on the % scale 0 is the no-effect control and ±100 the full control effect
# Target sequence (O94925 whole entry, looked up, canonical isoform): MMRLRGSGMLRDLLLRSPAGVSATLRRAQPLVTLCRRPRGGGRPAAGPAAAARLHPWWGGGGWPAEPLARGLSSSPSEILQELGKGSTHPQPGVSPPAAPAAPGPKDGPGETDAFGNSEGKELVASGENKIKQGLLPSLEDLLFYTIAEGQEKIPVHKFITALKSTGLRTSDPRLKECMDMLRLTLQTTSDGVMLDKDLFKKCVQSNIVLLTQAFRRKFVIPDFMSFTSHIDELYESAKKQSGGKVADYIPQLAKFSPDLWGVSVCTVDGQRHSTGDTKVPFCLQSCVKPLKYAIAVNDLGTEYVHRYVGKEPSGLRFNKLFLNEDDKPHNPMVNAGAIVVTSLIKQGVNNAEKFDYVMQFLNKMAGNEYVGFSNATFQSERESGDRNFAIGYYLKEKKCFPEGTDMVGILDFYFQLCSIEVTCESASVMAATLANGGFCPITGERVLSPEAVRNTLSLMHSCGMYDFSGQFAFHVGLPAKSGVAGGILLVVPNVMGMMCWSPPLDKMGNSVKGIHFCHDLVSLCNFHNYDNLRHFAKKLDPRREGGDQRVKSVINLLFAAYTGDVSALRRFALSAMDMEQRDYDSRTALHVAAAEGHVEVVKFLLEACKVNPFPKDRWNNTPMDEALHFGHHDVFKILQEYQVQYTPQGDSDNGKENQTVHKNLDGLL
#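 Glutamate formation by hKGA was monitored fluorometrically using coupled glutamate oxidase, HRP and Amplex Red. Substrate was added as 1 mM L-glutamine solution; incubation was 30 min at RT after an initial read.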
# JMJD2A Tudor inh: blocks the human JMJD2A Tudor domain | hit rate 4.4% among 390,000 | AlphaScreen JMJD2A-Tudor / H3K4me3 peptide binding | Potency, µM (highest dose often 114 µM), for the others: top-dose activity change, negative = inhibition, actives largely listed as inhibitors | AID 504339; further: on the % scale 0 is the no-effect control and ±100 the full control effect; nearly all actives have a fitted effect of over 50% in size
# L3MBTL1 inh: inhibitors of human L3MBTL1; AID 485360; Potency, µM (highest dose often 57.1 µM), without a hit: at the highest dose activity, negative = inhibition, usual class: inhibitors; Q9Y468; AlphaScreen L3MBTL1–H3K9me1 peptide binding; hit rate 0.66% among 230,000; further: on the % scale 0 is the no-effect control and ±100 the full control effect; nearly all actives have a fitted effect of over 60% in size
#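 L3MBTL1 50 nM + b-AHA-H3(1-15)K9me1 75 nM, 30 min RT; compound added, 30 min RT; streptavidin donor/Ni-chelate acceptor beads 10 ug/mL each final, 30 min RT dark; AlphaScreen read.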
# HP1b binding inh: inhibitors of HP1-beta chromodomain binding to methylated histone tails | hit rate 0.56% among 390,000 | P83916 | Potency, µM (top dose mostly 114 µM), for the others: at the highest dose activity change, negative = inhibition, actives largely listed as inhibitors | AlphaScreen HP1-beta / biotin-H3K9me3 peptide binding | AID 540317; further: nearly all actives have a fitted effect of over 70% in size
#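 Compound inhibition of the preformed complex between 50 nM HP1-beta and 50 nM biotinylated H3K9me3 peptide was read by AlphaScreen. Buffer was PBS pH 7.4 with 0.01% Tween-20. Incubations ran 30 min at room temperature, with 10 ug/mL donor/acceptor beads.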
# BAZ2B block: BAZ2B (human) inhibition | Q9UIF8 | AlphaScreen BAZ2B-H3K14Ac peptide displacement | Potency, µM (top dose mostly 114 µM), without a hit: top-dose activity change, negative = inhibition, usual class: inhibitors | hit rate 4.4% among 360,000 | AID 504333; further: on the % scale 0 is the no-effect control and ±100 the full control effect; nearly all actives have a fitted effect of over 60% in size
#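 Compounds, titrated to a top concentration of 110 uM, were incubated 30 min at room temperature with preformed BAZ2B/acetyl-K14 H3 peptide complex (50 nM each). Proximity signal was measured by AlphaScreen after 20 min with beads.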
# * hit, by the source's call; u = inconclusive; x = no result shown; [ ] = dose if it differs, or a comment. The list is not random: actives were taken first. Their share in the collection is about 10%. The call rests on the fitted dose curve; in most records, active means well fitted curve in the direction sought with a large enough effect; inconclusive means small, poorly fitted or top-dose-only effect, or another doubt; inactive means no such curve, though single readings can be large; an effect the other way counts as inactive or inconclusive. Potency means the concentration at half of the fitted maximal effect.
SMILES,G9a inh,GLS inhibitor,JMJD2A Tudor inh,L3MBTL1 inh,HP1b binding inh,BAZ2B block
CCc1ccccc1-n1c2c(cc(-c3nc(-c4ccc(Cl)cc4)cs3)c1=O)C(=O)CC(C)(C)C2,u,-3%,11%,x,37%,10%
O=[N+]([O-])c1ccc(Nc2nc(NCCO)nc(N3CCCC3)n2)cc1,45µM*,-3%,-6%,x,20%,3%
CCCCN1CC(=O)N2[C@H](c3ccc(Cl)cc3)[C@@H]3C(=O)N(CC)C(=O)[C@@H]3[C@]2(Cc2ccccc2)C1=O,11%,-4%,-4%,0%,20%,-4%
COc1ccc(CNS(=O)(=O)c2ccc3c(c2)CC(C)N3C(=O)C2CC2)cc1 (stereo not given),-3%[59 µM],1%,-14%,x,32%,-6%
CCSc1n[nH]c(=S)s1,1.4µM*,1%,20µM*,x,u,u
CC(C)(C)c1cc(C(=O)CCN2CCOCC2)cc(C(C)(C)C)c1O,50µM*,-29%,-9%,x,23%,2%
COc1ccc(CCNC(=O)CS(=O)(=O)c2cn(CC(=O)N3CCOCC3)c3ccccc23)cc1OC,50µM*,-13%,-19%,x,26%,x
COc1ccc(/C(O)=C2\C(=O)C(=O)N(CCN(C)C)C2c2cc(OC)c(OC)c(OC)c2)c(C)c1 (stereo not given),u,13%,-31%,x,5%,79µM*
CC1CCC/C(=C\Nc2ccc(C(=O)O)c(O)c2)C1=O (stereo not given),45µM*,30%,-24%,-8%,22%,-13%
Cc1ccc(C)n1C1CCS(=O)(=O)C1 (stereo not given),56µM*,-4%,-5%,1%,10%,-7%
CCn1c(=O)cc(OCC(=O)N2CCN(c3cccc(Cl)c3)CC2)c2ccccc21,u,3%,5%,x,14%,u
CC(C)=CCc1c(O)cc2oc3c(CC=C(C)C)c(O)c(O)c(CC=C(C)C)c3c(=O)c2c1O,17%[12.7 µM],6%,50µM*,x,4%,50µM*
COc1ccc(-n2c(N)c(C(=O)NCc3cccnc3)sc2=S)cc1,9%,2%,3%,x,18%,-3%
CCCCCCC(O)C/C=C\CCCCCCCC(=O)O (stereo not given),x,3%,x,x,x,x
COc1ccc(N=C2NC(=O)S/C2=C\c2ccc(N(C)C)cc2)cc1,-42%[59 µM],6%,-30%,0%,-18%,-35%
CC(=O)c1c(C)[nH]c(C(=O)OCc2cccc(C)c2)c1C,-49%,5%,-10%,x,-1%,50µM*
CC(C)[n+]1ccn(C2=C([O-])c3ccccc3C(=O)/C2=N\S(=O)(=O)c2ccccc2)c1,-36%[12.7 µM],20%,-12%,-14%,7%,-23%
COc1cccc(-c2cn3c(n2)sc2cc(C(=O)NC4CCCCCC4)ccc23)c1,-6%[59 µM],-11%,-10%,x,18%,u
COc1ccccc1Nc1nc(N)nc(CN2CCN(c3ccccc3)CC2)n1,u,8%,56µM*,x,-1%,50µM*
CCCCNC(=O)c1nn2c(C(F)(F)F)cc(-c3ccc(OC)cc3)nc2c1Br,0%[59 µM],-3%,35µM*,8%,23%,0%
CC1CCCC/C1=N\NS(=O)(=O)c1ccc(Br)cc1 (stereo not given),3.5µM*,18%,-2%,x,47%,-5%
CSc1ccc(/C=N/NC(=O)c2ccc(C)c(C)c2)cc1,-4%[59 µM],6%,u,-13%,18%,50µM*
CC(NC(=O)C(=O)Nc1c2c(nn1-c1ccccc1)CSC2)c1ccccc1 (stereo not given),22%[59 µM],0%,-13%,x,-1%,1%
COC(=O)CCCC1=CC2=CC(=O)C(C)(OC(=O)CCc3ccccc3)C(=O)C2=CO1 (stereo not given),-36%[59 µM],-19%,79µM*,x,-22%,56µM*
CCCn1nnnc1NC(=O)CSc1ccc(Cl)cc1,6%[12.7 µM],-1%,u,-2%,34%,u
SMILES,G9a inh,GLS inhibitor,JMJD2A Tudor inh,L3MBTL1 inh,HP1b binding inh,BAZ2B block
O=C(CSc1ccc2nnc(-c3cccc(F)c3)n2n1)NCc1ccco1,-9%,1%,-29%,-2%,9%,-35%
CCn1nc(C)cc1C(=O)N1CCCC(Nc2ccc(C(C)C)cc2)C1 (stereo not given),50µM*,0%,-35%,x,-5%,u
COc1ccccc1N1CCN(CCCNC(=O)c2cnn(-c3cccc(Cl)c3)c2C2CCN(C(=O)OC(C)(C)C)CC2)CC1,u,6%,u,x,u,u
COc1ccc(C(c2c(O)cc(C)n(Cc3ccco3)c2=O)N2CCN(c3ccccc3)CC2)cc1 (stereo not given),u,16%,-18%,x,22%[57 µM],-16%
CC(=O)Nc1cccc(C(=O)Nc2cccc3ncccc23)c1,45µM*,0%,-6%,x,29%,1%
O=C1OC(c2ccccc2)=N/C1=C\C=C\c1ccco1,x,12%,u,u,-17%,u
Cc1ccc(-n2c(O)c(C=Nc3ccccc3-c3n[nH]c(=S)[nH]c3=O)c3ccccc3c2=O)c(C)c1,u,11%,45µM*,-11%,u,40µM*
CC(=O)N1CCN(C(=O)c2ccc(NS(=O)(=O)c3ccc4[nH]c(=O)[nH]c4c3)cc2)CC1,5%,0%,-8%,6%,28%,-1%
O=[N+]([O-])c1ccc(S(=O)(=O)CC(CN2CCOCC2)N2CCOCC2)cc1 (stereo not given),56µM*,5%,-5%,-9%,30%,14%
Cc1cc(-c2n[nH]c(=S)n2/N=C/C(Cl)=C/c2ccccc2)n[nH]1,1.6µM*,-8%,56µM*,-13%,-18%,u
Fc1ccc(Nc2ncnc3c2nc2n3CCCCC2)c(F)c1,1%[59 µM],8%,-10%,x,11%,-2%
CC(C)c1ccc2oc(-c3ccc(NC(=O)c4cccc(Br)c4)cc3)nc2c1,-6%[59 µM],-2%,-18%,x,19%,-1%
Cc1ccc2c(c1)C(=O)C(=O)N2Cc1ccc(OCCC(C)C)cc1,-32%[59 µM],10%,-24%,x,-22%,u
COc1cc(NC(=O)c2ccc3oc(=O)c(S(=O)(=O)c4ccccc4)cc3c2)cc(OC)c1,-32%[59 µM],-12%,-20%,x,23%,-13%[57.1 µM]
CCOc1ccccc1NC(=O)c1c(NC(=O)c2cccc(C)c2)sc2c1CCC2,2%[59 µM],-3%,-6%,x,24%,1%
Cc1nn(C)c2c1c(C(F)(F)F)cc(=O)n2C(C)C(=O)NCCc1ccc(Cl)cc1 (stereo not given),4%[59 µM],-14%,-19%,x,-24%,2%
CC(C)n1nc(C(=O)NNC(=O)c2ccc(OC(F)F)cc2)c2ccccc2c1=O,3.2µM*,10%,-5%,7%,52%,-2%
CCc1cccc2sc(N3CCN(C(=O)c4ccc([N+](=O)[O-])o4)CC3)nc12,32µM*,-3%,22µM*,-20%,u,u
Cc1ccc(NC(=O)CN2C(=O)CC(c3ccc(C)c(C)c3)=Nc3ccccc32)cc1,-1%[59 µM],0%,-20%,x,9%,-3%
COc1ccc(CCNC(=O)c2ccc3c(c2)CCN3S(=O)(=O)c2ccc(Cl)cc2)cc1,-20%[59 µM],0%,-15%,x,29%,-3%
